# In PubChem BioAssay (NCATS):
# Records with an inconclusive call do not appear. Unmarked numbers belong to inactive results. Activity calls are given as the source filed them. The call rests on the fitted dose curve; in most records, active means well fitted curve in the direction sought with a large enough effect; inconclusive means small, poorly fitted or top-dose-only effect, or another doubt; inactive means no such curve, though single readings can be large or run the other way.
# Molecular target: Calcium and integrin-binding protein 1 (Homo sapiens) (UniProt Q99828)
# Assay: Validation qHTS for Identification of Calcium Integrin Binding protein 1 (CIB1) Competitor (AID 1508618)
# Settings: CIB1-GST / FITC-alphaIIb peptide fluorescence polarization; series mostly up to 114 µM; activity change, negative = inhibition: at the top concentration
# Outline: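 CIB1-GST (1 uM final) incubated 15 min at room temperature with compounds (up to 114 uM), then FITC-labelled alphaIIb peptide (100 nM) added. FP read (Ex 480/Em 540) after 15 min, pH 7.4 buffer containing 5 mM CaCl2.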
# On the % scale 0 is the no-effect control and ±100 the full control effect; potency means the concentration at half of the fitted maximal effect.
# Chain of Calcium and integrin-binding protein 1 (Homo sapiens) (Q99828 whole entry, looked up): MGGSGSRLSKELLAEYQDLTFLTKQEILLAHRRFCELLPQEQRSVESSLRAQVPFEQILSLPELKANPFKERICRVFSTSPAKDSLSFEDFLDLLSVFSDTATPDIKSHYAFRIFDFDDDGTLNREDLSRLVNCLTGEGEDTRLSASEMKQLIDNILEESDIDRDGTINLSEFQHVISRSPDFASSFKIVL
Structure (SMILES),"activity change, negative = inhibition",Potency
O=c1[nH]cc(F)c(=O)[nH]1,7.85%,
CC[C@@]1(O)C(=O)OCc2c1cc1n(c2=O)Cc2cc3c(CN(C)C)c(O)ccc3nc2-1,,14.1 µM (active)
COc1cc2nc(N3CCN(C(=O)C4COc5ccccc5O4)CC3)nc(N)c2cc1OC (centres undefined),30.7%,
C[C@](N)(Cc1ccc(O)c(O)c1)C(=O)O,4.96%,
CN1CCN2c3ccccc3Cc3ccccc3C2C1 (centres undefined),6.79%,
CN(CCOc1ccc(NS(C)(=O)=O)cc1)CCc1ccc(NS(C)(=O)=O)cc1,3.35%,
NCCCCCC(=O)O,-0.287%,
CCc1cccc2c3c([nH]c12)C(CC)(CC(=O)O)OCC3 (centres undefined),6.47%,
CC(C)NCC(O)COc1ccc(CCOCC2CC2)cc1 (centres undefined),4.25%,
Nc1ccn([C@H]2CC[C@@H](CO)O2)c(=O)n1,10.7%,
O=C1N(c2ccccc2)c2ccccc2C1(Cc1ccncc1)Cc1ccncc1,2.23%,
Cc1cc(C(C)(C)C)cc(C)c1CC1=NCCN1,5.9%,
Cc1cc(C(C)(C)C)c(O)c(C)c1CC1=NCCN1,5.31%,
COc1cc2nc(N3CCN(C(=O)c4ccco4)CC3)nc(N)c2cc1OC,18.7%,
CCC1(c2ccccc2)C(=O)NCNC1=O,1.78%,
Cc1cn([C@H]2C=C[C@@H](CO)O2)c(=O)[nH]c1=O,5.07%,
CCOC(=O)c1ncn2c1CN(C)C(=O)c1cc(F)ccc1-2,10.1%,

Structure (SMILES),"activity change, negative = inhibition",Potency
Nc1c2c(nc3ccccc13)CCCC2,12.2%,
COC(=O)Nc1nc2ccc(C(=O)c3cccs3)cc2[nH]1,5.87%,
O=c1c(-c2ccc(O)cc2)coc2cc(O)cc(O)c12,-3.47%,
CC(=O)OCC(CCn1cnc2cnc(N)nc21)COC(C)=O,8.77%,
Nc1nnc(-c2cccc(Cl)c2Cl)c(N)n1,8.9%,
COc1ccc2[nH]cc(CCNC(C)=O)c2c1,2.75%,
COc1cc2c(c(OC)c1OC)-c1ccc(OC)c(=O)cc1[C@@H](NC(C)=O)CC2,6.3%,
N[C@@H](Cc1c[nH]c2ccc(O)cc12)C(=O)O,15.9%,
CCN1CCCC1CNC(=O)c1cc(S(=O)(=O)CC)c(N)cc1OC (centres undefined),1.66%,
Clc1ccc(C(c2ccccc2Cl)C(Cl)Cl)cc1 (centres undefined),11.1%,
COc1ccccc1N1CCN(CC(O)COc2cccc3ccccc23)CC1 (centres undefined),-2.89%,
COc1ccc(C2CNC(=O)C2)cc1OC1CCCC1 (centres undefined),3.43%,
CN1C(C(=O)Nc2ccccn2)=C(O)c2ccccc2S1(=O)=O,5.3%,
CCC1(C)CC(=O)NC1=O (centres undefined),6.03%,
O=C(C1CCCCC1)N1CC(=O)N2CCc3ccccc3C2C1 (centres undefined),13.3%,
C[C@H]1c2cccc(O)c2C(O)=C2C(=O)[C@]3(O)C(O)=C(C(N)=O)C(=O)[C@@H](N(C)C)[C@@H]3[C@@H](O)[C@@H]21,-7.61%,
NS(=O)(=O)c1cc2c(cc1Cl)NCNS2(=O)=O,8.77%,
